Test results reported in PubChem BioAssay (NCATS).
“And” between values parts separate entries of the source, which are not always exact repeats. Equal values may be shown once. Results filed as inconclusive are left out. The source holds several records for some structures; these can differ, active in one and inactive in another. The source made the active and inactive calls. Unless noted, calls come from the whole dose curve; as a rule, active = well fitted curve in either direction with a large enough effect (not every such curve was filed as active); inconclusive = small, poorly fitted or top-dose-only effect, or another doubt; inactive = flat fitted curve, though single readings scatter.

Columns and labels:
[1] = Stat Signaling Pathway (AID 446); settings: ME-180 (cervical carcinoma) SIE beta-lactamase reporter, IL-6 stimulated, 5 h;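 note: ME-180 cervical cancer cells given 40 pM IL-6 alongside compound; SIE-controlled beta-lactamase reporter measured as 460/530 nm FRET emission ratio; % is set by controls: 0 for no effect and ±100 for the full control effect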
Outline: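 Emission at 460 and 530 nm (excitation 405 nm) reports SIE-controlled beta-lactamase in ME-180 cells. Cells received compound with 40 pM IL-6 for 5 hrs at 37 C; data scaled between 300 pM IL-6 and 125 nM JAK-inhibitor controls.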

[2] = molecular target: Glucocorticoid receptor (Homo sapiens) (UniProt P04150); test: GR-GFP Redistribution (AID 450;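 active = compounds whose dose series gives a full or clear partial fitted curve of increased nuclear translocation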; note: potency is the fitted concentration of half-maximal effect); settings: U2OS GR-GFP nuclear translocation, laser cytometry, 2 h
Sequence of Glucocorticoid receptor (Homo sapiens) (P04150 whole entry, looked up, the tested form may be a part): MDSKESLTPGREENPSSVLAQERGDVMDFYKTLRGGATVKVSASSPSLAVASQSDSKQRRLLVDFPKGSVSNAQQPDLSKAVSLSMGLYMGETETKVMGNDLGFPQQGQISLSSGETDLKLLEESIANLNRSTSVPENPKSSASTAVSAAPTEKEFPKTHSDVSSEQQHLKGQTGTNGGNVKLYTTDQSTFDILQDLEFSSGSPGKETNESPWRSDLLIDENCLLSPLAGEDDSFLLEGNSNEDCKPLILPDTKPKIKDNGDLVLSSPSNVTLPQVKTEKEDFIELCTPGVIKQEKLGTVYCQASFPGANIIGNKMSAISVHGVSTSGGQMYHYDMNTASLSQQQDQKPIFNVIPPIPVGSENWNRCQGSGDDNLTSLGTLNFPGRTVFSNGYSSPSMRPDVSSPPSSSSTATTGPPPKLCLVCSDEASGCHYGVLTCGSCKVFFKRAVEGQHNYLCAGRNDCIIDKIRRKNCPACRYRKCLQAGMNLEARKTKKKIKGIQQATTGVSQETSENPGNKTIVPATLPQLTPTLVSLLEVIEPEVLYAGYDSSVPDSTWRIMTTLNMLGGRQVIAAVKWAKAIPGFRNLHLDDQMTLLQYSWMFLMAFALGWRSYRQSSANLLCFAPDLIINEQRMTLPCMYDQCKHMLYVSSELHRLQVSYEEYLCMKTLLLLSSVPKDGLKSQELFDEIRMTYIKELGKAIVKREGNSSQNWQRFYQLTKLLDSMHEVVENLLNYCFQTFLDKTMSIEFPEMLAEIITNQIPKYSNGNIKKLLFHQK

[3] = molecular target: Glucocorticoid receptor (Homo sapiens) (UniProt P04150); test: GR-EFC Redistribution (AID 451; calls by dose curve; note: potency is the fitted concentration of half-maximal effect); settings: CHO-K1 GR-EFC translocation, beta-gal luminescence, 2 h
Outline: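 Translocation of GR-ED fusion to nuclear EA restores b-gal, read by luminescence after 1 h room-temperature detection. Engineered CHO-K1 biosensor cells, 1,000/well, exposed 2 h at 37 C to titrations up to 46 uM final.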

[4] = molecular target: Mitogen-activated protein kinase 10 (Mus musculus) (UniProt Q61831); test: JNK3 AlphaScreen Assay (AID 530); settings: JNK3 lysate, c-Jun phosphorylation; series mostly up to 57.1 µM;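 note: kinase came from lysate of stimulated human HepG2 cells; signal reports phosphorylation of biotinylated GST-cJun 1-79 at Ser73 with 10 µM ATP; % is set by controls: 0 for no effect and ±100 for the full control effect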
Outline: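 qHTS titrations with 15 min compound pre-incubation before adding ATP (10 uM final). Read-out: AlphaScreen of Ser73-phosphorylated biotin-GST-cJun using HepG2 lysate JNK3 activated by IL-1β and TNFα.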

[5] = molecular target: 3',5'-cyclic-AMP phosphodiesterase 4B (Homo sapiens) (UniProt Q07343); test: qHTS Assay for Inhibitors of PDE-IV (AID 607; active = well fitted activation curve with a large enough effect in the main read-out, with a control signal flat, not every such curve was filed as active; note: potency is the fitted concentration of half-maximal effect); settings: HEK293 ACTOne CNG channel cells, membrane potential fluorescence; series mostly up to 22.9 µM
Sequence of 3',5'-cyclic-AMP phosphodiesterase 4B (Homo sapiens) (Q07343 whole entry, looked up): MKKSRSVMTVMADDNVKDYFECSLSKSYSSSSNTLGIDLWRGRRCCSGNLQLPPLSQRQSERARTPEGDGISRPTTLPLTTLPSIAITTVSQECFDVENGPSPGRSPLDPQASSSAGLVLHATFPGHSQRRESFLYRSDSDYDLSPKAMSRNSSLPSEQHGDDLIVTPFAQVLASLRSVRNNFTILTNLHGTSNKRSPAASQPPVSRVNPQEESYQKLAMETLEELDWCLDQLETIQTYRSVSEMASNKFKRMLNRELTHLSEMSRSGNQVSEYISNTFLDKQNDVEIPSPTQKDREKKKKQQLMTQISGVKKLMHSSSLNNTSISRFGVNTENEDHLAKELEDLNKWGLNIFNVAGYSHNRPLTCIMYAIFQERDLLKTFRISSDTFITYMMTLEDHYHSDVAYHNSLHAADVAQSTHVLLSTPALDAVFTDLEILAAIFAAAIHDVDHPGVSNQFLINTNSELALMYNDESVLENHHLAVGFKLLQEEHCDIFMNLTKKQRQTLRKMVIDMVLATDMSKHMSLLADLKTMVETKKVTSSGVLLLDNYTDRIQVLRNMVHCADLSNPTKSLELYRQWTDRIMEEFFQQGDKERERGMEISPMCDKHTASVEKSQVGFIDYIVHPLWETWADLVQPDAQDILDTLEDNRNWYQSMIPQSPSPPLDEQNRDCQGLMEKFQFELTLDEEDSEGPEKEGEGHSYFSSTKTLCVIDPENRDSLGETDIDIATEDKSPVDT
Outline: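 The readout is membrane depolarisation from a cAMP-sensing CNG channel, detected with a potential dye at ex 535/em 590. Cells were HEK293-derived (endogenous PDE-IV) at 1000 cells/well, titrated up to 22.9 uM final.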

[6] = at 38 µM (top of the series) unless noted

COc1ccccc1N1CCN(CCCCN2C(=O)c3ccccc3C2=O)CC1
inactive: activity, negative = inhibition [1, 6] 19% | Potency [2] > 46 µM | Potency [3] > 46 µM | outcome [4]

CC(C)NC[C@H](O)COc1ccc(CC(N)=O)cc1
inactive: activity, negative = inhibition ([1]; at 17.2 µM (top of the series)) 2.19% and -5.69% | activity, negative = inhibition ([1]; at 38 µM (top of the series)) 0.94% and 14.3% | outcome [4] | Potency [5]

COc1ccccc1N1CCN(CCCCNC(=O)c2ccc3ccccc3c2)CC1
inactive: activity, negative = inhibition ([1]; at 17.2 µM (top of the series)) 5.11% | activity, negative = inhibition ([1]; at 38 µM (top of the series)) -1.2% | Potency [2] > 46 µM and > 20.6 µM | Potency [3] > 46 µM and > 20.6 µM | outcome [4] | Potency [5]

COCc1nc2c([nH]1)c(=O)n(C)c(=O)n2CC(C)C
inactive: activity, negative = inhibition [1, 6] -22% | Potency [2] > 46 µM | Potency [3] > 46 µM | outcome [4]

NC/C=C\C(=O)O
inactive: activity, negative = inhibition [1, 6] 22.6% and 7.43% | Potency [2] > 46 µM | Potency [3] > 46 µM | outcome [4]

Nc1nc2[nH]c(=O)cnc2c(=O)[nH]1
inactive: activity, negative = inhibition [1, 6] 29.5% | Potency [2] > 46 µM | Potency [3] > 46 µM | outcome [4]

O=[N+]([O-])c1cccc2cn[nH]c12
inactive: activity, negative = inhibition ([1]; at 17.2 µM (top of the series)) -4.16% | activity, negative = inhibition ([1]; at 38 µM (top of the series)) -5.67% | Potency [2] > 46 µM and > 20.6 µM | Potency [3] > 46 µM | outcome [4]

COc1ccc(NC(=O)c2ccc(-c3ccc(-c4noc(C)n4)cc3C)cc2)cc1N1CCN(C)CC1
inactive: activity, negative = inhibition [1, 6] -18.9% | Potency [2] > 46 µM | Potency [3] > 46 µM | outcome [4]

COc1ccccc1N1CCN(CCCNc2c(C)c(=O)n(C)c(=O)n2C)CC1
inactive: activity, negative = inhibition [1, 6] 0.762% | Potency [2] > 46 µM | Potency [3] > 46 µM | outcome [4]

CC(C)NCC(O)COc1ccc(CC(N)=O)cc1 (stereo not given)
inactive: activity, negative = inhibition [1, 6] 14% [at 17.2 µM]

O=c1ccc2c(OCCCCc3ccccc3)c3ccoc3cc2o1
inactive: activity, negative = inhibition [1, 6] 3.59% | Potency [2] > 46 µM | Potency [3] > 46 µM

CCCCCCC/C=C\CCCCCCCCC(=O)O
inactive: activity, negative = inhibition [1, 6] -1.08% | Potency [2] > 46 µM | Potency [3] > 46 µM | outcome [4]

NCCCNCCCCNCCCN
inactive: activity, negative = inhibition [1, 6] -4.41% | Potency [2] > 46 µM | Potency [3] > 46 µM | outcome [4]

O=C(O)/C=C/c1ccc(O)c(O)c1
inactive: activity, negative = inhibition [1, 6] -8.31% [at 17.2 µM] | Potency [2] > 20.6 µM

O=C(O)C1=CCCN(CCON=C(c2ccccc2)c2ccccc2)C1
inactive: activity, negative = inhibition [1, 6] -1.1% | Potency [2] > 46 µM | Potency [3] > 46 µM | outcome [4]

CCN1C(=O)C=CC1=O
inactive: activity, negative = inhibition [1, 6] -6.29% | Potency [2] > 46 µM | Potency [3] > 46 µM

NC(N)=[N+]1CCc2ccccc2C1
inactive: activity, negative = inhibition [1, 6] 19.1% | Potency [2] > 46 µM | Potency [3] > 46 µM

Nc1ncnc2c1ncn2C1CCCC1
inactive: activity, negative = inhibition [1, 6] 8.7% | Potency [2] > 46 µM | Potency [3] > 46 µM | outcome [4]

N[C@@H](Cc1ccc(O)c(I)c1)C(=O)O
inactive: activity, negative = inhibition [1, 6] 5.15% [at 17.2 µM] | Potency [2] > 20.6 µM

CCCCCCCC/C=C\CCCCCCCC(=O)NCCc1ccc(O)c(O)c1
inactive: activity, negative = inhibition [1, 6] 0.267% | Potency [2] > 46 µM | Potency [3] > 46 µM

CC1CNCCN1S(=O)(=O)c1cccc2cnccc12 (stereo not given)
inactive: activity, negative = inhibition [1, 6] -1.62% [at 17.2 µM] | Potency [2] > 20.6 µM

C[C@H](O)C(=O)C1=Nc2c(nc(N)[nH]c2=O)NC1
inactive: activity, negative = inhibition [1, 6] -2.31% | Potency [2] > 46 µM | Potency [3] > 46 µM | outcome [4]

O=C(O)Cc1ccc(O)c(O)c1
inactive: activity, negative = inhibition [1, 6] 18.6% | Potency [2] > 46 µM | Potency [3] > 46 µM | outcome [4]

CN(C)CCC(c1ccc(Br)cc1)c1ccccn1 (stereo not given)
inactive: activity, negative = inhibition [1, 6] 1.22% [at 17.2 µM]

CCCn1c(=O)c2[nH]c(C3CCCC3)nc2n(CCC)c1=O
inactive: activity, negative = inhibition ([1]; at 17.2 µM (top of the series)) -4.29% | activity, negative = inhibition ([1]; at 38 µM (top of the series)) -11.4% | Potency [2] > 46 µM and > 20.6 µM | Potency [3] > 46 µM | outcome [4]
5.01 µM (active) and inactive: Potency [5]

COc1ccc(C(=O)NCc2cccnc2)cc1C(=O)NCc1cccnc1
inactive: activity, negative = inhibition ([1]; at 17.2 µM (top of the series)) 2.24% | activity, negative = inhibition ([1]; at 38 µM (top of the series)) -27.6% | Potency [2] > 46 µM and > 20.6 µM | Potency [3] > 46 µM and > 20.6 µM | outcome [4] | Potency [5]
